Test results from PubChem BioAssay.

Tests used:
[1] = inhibitors of PAF-induced NFkB signaling in CF airway cells, dose response, cell-based, uHTS hits, panel, cytotoxicity readout (AID 624344); conditions: CF bronchial epithelial cells, PAF-induced NFkB reporter inhibition, with PAF, run 1; at 79 µM (top of the series) unless noted
[2] = as above; conditions: CF bronchial epithelial cells, PAF-induced NFkB reporter inhibition, with PAF, run 2; at 79 µM (top of the series) unless noted

| Structure (SMILES) | inhibition [1] [%] | inhibition [2] [%] |
| --- | --- | --- |
| CC(NC(=O)OCc1ccccc1)C(=O)Oc1cc2oc(=O)cc(-c3ccccc3)c2cc1Cl (stereo not drawn) | 103 | 103 |
| COc1ccc(Nc2nccc(-c3cccc(N)c3)n2)cc1 | 103 | 117 |
| CCOC(=O)c1[nH]c2c(c1C)C(=O)CC(c1ccco1)C2 (stereo not drawn) | 40.8 | 98.7 |
| CN1CCN(S(=O)(=O)c2ccc(Sc3nnnn3-c3ccccc3)c([N+](=O)[O-])c2)CC1 | 109 | 99.5 |
| COc1ccc(-n2nc(C(=O)NCC(=O)Nc3cc(OC)c(OC)c(OC)c3)c3ccccc3c2=O)cc1OC | 102 | 101 |
| Cc1ccc2c(c1)C(=O)C(=O)N2Cc1ccc(Br)cc1 | 106 | 113 |
| COCCN1Cc2cccc(C(=O)Nc3cccc(-c4nc5ccccc5[nH]4)c3)c2C1=O | 95.8 | 114 |
| COc1ccc(-c2csc(NC3OC(=O)c4c3ccc(OC)c4OC)n2)cc1OC (stereo not drawn) | 109 | 100 |
| N=C1N(c2ccccc2)C(=S)C(=Nc2ccccc2)N1c1ccccc1 | 114 | 103 |
| O=C(Nc1ccc(Oc2ccc(NC(=O)Nc3ccc([N+](=O)[O-])cc3)cc2)cc1)Nc1ccc([N+](=O)[O-])cc1 | 101 | 114 |
| CC(C)(C)C(=O)/C(=C/c1ccncc1)n1cncn1 | 98.3 | 102 |
| C=C1C(=O)O[C@@]23[C@H]1CC[C@@H](C)[C@@H]2CC[C@@]1(C)O[C@@H]31 | 113 | 105 |
| Cc1ccc(CCC(=O)Nc2ncc(Cc3cccc(Cl)c3Cl)s2)o1 | 101 | 112 |
| O=C(NCCCSc1ccccc1)c1cc(Br)ccc1O | 110 | 103 |
